Several values for one entry are separate records, joined by “and”; a condition that tells them apart may be missing. Equal values may be shown once. Results filed as inconclusive are left out. The source holds several records for some structures; these can differ, active in one and inactive in another. Activity calls are given as the source filed them. The call rests on the fitted dose curve; in most records, active means well fitted curve in the direction sought with a large enough effect; inconclusive means small, poorly fitted or top-dose-only effect, or another doubt; inactive means no such curve, though single readings can be large; an effect the other way counts as inactive or inconclusive.
Columns and labels:
[1] = test system: HaCat; assay: Cytotoxic Profiling of Annotated Libraries Using Quantitative High-Throughput Screening (AID 1296008); conditions: Five cell lines viability, CellTiter-Glo ATP luminescence, 48-72 h; max response: active compounds read low; further: nearly all actives have a fitted effect of over 60% in size; further: potency means the concentration at half of the fitted maximal effect
Method in brief: (§1)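 Cytotoxicity was measured as CellTiter-Glo ATP luminescence, read after 10 min at room temperature. Compound treatment of the cells lasted 48 or 72 hr at 37 degrees Celsius in a qHTS format.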

[2] = test system: KB-3-1; assay: as above; conditions: Five cell lines viability, CellTiter-Glo ATP luminescence, 48-72 h; max response: active compounds read low
Method in brief: as §1

[3] = test system: NIH3T3; assay: as above; conditions: Five cell lines viability, CellTiter-Glo ATP luminescence, 48-72 h; max response: active compounds read low
Method in brief: as §1

[4] = test system: HACAT; assay: qHTS assay to identify novel small-molecules to repurpose for Merkel cell carcinoma treatment (AID 1296009); conditions: MCC and control cell lines, CellTiter-Glo viability, 72 h; at 44.8 µM (top of the series) unless noted; further: nearly all actives have a fitted effect of over 60% in size; further: potency means the concentration at half of the fitted maximal effect
Method in brief: (§2)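 Cell viability measured by CellTiter-Glo following 72 hr compound treatment at 37 degree celsius, with NPC and MIPE libraries tested in 8- and 11-point concentration series.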

[5] = test system: HEK293T; assay: as above; conditions: MCC and control cell lines, CellTiter-Glo viability, 72 h; at 44.8 µM (top of the series) unless noted
Method in brief: as §2

[6] = test system: MCC-13; assay: as above; conditions: MCC and control cell lines, CellTiter-Glo viability, 72 h; series mostly up to 46 µM
Method in brief: as §2

[7] = test system: MCC-26; assay: as above; conditions: MCC and control cell lines, CellTiter-Glo viability, 72 h; series mostly up to 46 µM
Method in brief: as §2

[8] = test system: MKL-1; assay: as above; conditions: MCC and control cell lines, CellTiter-Glo viability, 72 h; series mostly up to 46 µM
Method in brief: as §2

[9] = test system: MKL-2; assay: as above; conditions: MCC and control cell lines, CellTiter-Glo viability, 72 h; series mostly up to 46 µM
Method in brief: as §2

[10] = test system: NIH3T3; assay: as above; conditions: MCC and control cell lines, CellTiter-Glo viability, 72 h; at 44.8 µM (top of the series) unless noted
Method in brief: as §2

[11] = test system: UISO; assay: as above; conditions: MCC and control cell lines, CellTiter-Glo viability, 72 h; series mostly up to 46 µM
Method in brief: as §2

[12] = test system: WaGa; assay: as above; conditions: MCC and control cell lines, CellTiter-Glo viability, 72 h; series mostly up to 46 µM
Method in brief: as §2

[13] = test system: CRL-7250; assay: as above; conditions: MCC and control cell lines, CellTiter-Glo viability, 72 h; at 44.8 µM (top of the series) unless noted
Method in brief: as §2

[14] = test system: C33A; assay: Primary qHTS to identify gynecologic anti-cancer compounds using libraries of approved drugs and bioactive compounds (AID 1345084); conditions: Gynecologic cancer cell panel viability, ATPlite luminescence, 48 h; series mostly up to 57.5 µM; further: nearly all actives have a fitted effect of over 55% in size
Method in brief: (§3)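 Five-concentration response, 48 h; readout is ATP-driven luciferase luminescence.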

[15] = test system: CAOV3; assay: as above; conditions: Gynecologic cancer cell panel viability, ATPlite luminescence, 48 h; series mostly up to 57.5 µM
Method in brief: as §3

[16] = test system: CASKI; assay: as above; conditions: Gynecologic cancer cell panel viability, ATPlite luminescence, 48 h; series mostly up to 57.5 µM
Method in brief: as §3

[17] = test system: Es-2; assay: as above; conditions: Gynecologic cancer cell panel viability, ATPlite luminescence, 48 h; series mostly up to 57.5 µM
Method in brief: as §3

[18] = test system: HeLa; assay: as above; conditions: Gynecologic cancer cell panel viability, ATPlite luminescence, 48 h; series mostly up to 57.5 µM
Method in brief: as §3

[19] = test system: Hek293T; assay: as above; conditions: Gynecologic cancer cell panel viability, ATPlite luminescence, 48 h, control line for the selectivity index; series mostly up to 57.5 µM
Method in brief: as §3

[20] = test system: JEG-3; assay: as above; conditions: Gynecologic cancer cell panel viability, ATPlite luminescence, 48 h; series mostly up to 57.5 µM
Method in brief: as §3
On the % scale 0 is the no-effect control and ±100 the full control effect.

C[C@H]([C@H](O)CCC(C)(C)O)[C@H]1CC[C@@]2(O)C3=CC(=O)[C@@H]4C[C@@H](O)[C@@H](O)C[C@]4(C)[C@@H]3CC[C@]12C
inactive: outcome [1] | max response [2] -1.89% | outcome [3] | outcome [4] | outcome [5] | Potency [6] | Potency [7] | Potency [8] | Potency [9] | outcome [10] | Potency [11] | Potency [12]

CC(O)CN1CCN(CC(=O)[O-])CCN(CC(=O)[O-])CCN(CC(=O)[O-])CC1.[Gd+3] (stereo not drawn)
inactive: max response [1] -14.5% | max response [2] -2.15% and -0.0896% | max response [3] -1.05% | outcome [13] | Potency [6] | Potency [7] | Potency [8] | Potency [9] | Potency [11] | Potency [12] | Potency [14] | Potency [15] | Potency [16] | Potency [17] | Potency [18] | Potency [19] | Potency [20]

COC1=C[C@@H]2[C@@H]3Cc4ccc(OC)c(O)c4[C@]2(CCN3C)CC1=O
inactive: max response [1] -2.22% | outcome [1] | max response [2] 1.47% | outcome [2] | outcome [3] | outcome [13] | outcome [4] | Potency [6] | Potency [7] | Potency [8] | Potency [9] | outcome [10] | Potency [11] | Potency [14] | Potency [15] | Potency [16] | Potency [17] | Potency [18] | Potency [19] | Potency [20]

CC(C)N(CCNC(=O)CN1CCCC1=O)C(C)C
inactive: max response [1] -6.79% and -2.04% | max response [2] -4.8% | outcome [2] | max response [3] 2.3% | outcome [3] | Potency [6] | Potency [7] | Potency [8] | Potency [9] | outcome [10] | Potency [11] | Potency [12] | Potency [14] | Potency [15] | Potency [16] | Potency [17] | Potency [18] | Potency [19] | Potency [20]

O=C(Oc1ccc([N+](=O)[O-])cc1)N1CCC(C(O)(c2ccc3c(c2)OCO3)c2ccc3c(c2)OCO3)CC1
inactive: max response [1] -5.43% | outcome [1] | max response [2] 5.68% and 6.78% | outcome [3] | outcome [4] | Potency [6] | Potency [7] | Potency [8] | Potency [9] | outcome [10] | Potency [11] | Potency [12] | Potency [14] | Potency [15] | Potency [16] | Potency [17] | Potency [18] | Potency [19] | Potency [20]

O=C1C(I)=CC(=C(c2cc(I)c(O)c(I)c2)c2ccccc2C(=O)O)C=C1I
inactive: outcome [1] | max response [2] -3.52% and 5.85% | outcome [3] | outcome [13] | outcome [4] | Potency [7] | Potency [8] | Potency [9] | outcome [10] | Potency [11] | Potency [12] | Potency [14] | Potency [15] | Potency [16] | Potency [17] | Potency [18] | Potency [19] | Potency [20]

Oc1ccc2c3c1O[C@H]1c4[nH]c5c(c4C[C@@]4(O)[C@@H](C2)N(CC2CC2)CC[C@]314)C[C@@]1(O)[C@H]2Cc3ccc(O)c4c3[C@@]1(CCN2CC1CC1)[C@H]5O4
inactive: max response [1] -0.228% | outcome [2] | max response [3] -5.25% | outcome [13] | outcome [5] | Potency [6] | Potency [7] | Potency [8] | Potency [9] | Potency [11] | Potency [12]

O=C(N[C@H]1CN2CCC1CC2)c1ccc(Cl)cc1
inactive: outcome [1] | outcome [2] | max response [3] -6.97% | outcome [3] | outcome [13] | outcome [4] | outcome [5] | Potency [6] | Potency [7] | Potency [8] | Potency [9] | outcome [10] | Potency [11] | Potency [12] | Potency [14] | Potency [15] | Potency [16] | Potency [17] | Potency [18] | Potency [19] | Potency [20]

Cc1ccccc1-n1c(Cn2cnc3c(N)ncnc32)nc2cccc(C)c2c1=O
inactive: max response [1] -10.3% | max response [2] 0.515% | max response [3] -1.65% | outcome [5] | Potency [14] | Potency [15] | Potency [16] | Potency [17] | Potency [18] | Potency [19] | Potency [20]
active: Potency [1] 590 nM | Potency [2] 1320 nM | Potency [3] 2640 nM | Potency [7] 6620 nM | Potency [11] 3720 nM

COc1ccc2c(c1)CN(C)CC2c1ccc(Cl)c(Cl)c1 (stereo not drawn)
inactive: outcome [1] | outcome [2] | max response [3] -1.98% | outcome [13] | outcome [4] | Potency [6] | Potency [7] | Potency [8] | Potency [11] | Potency [12]

O=c1[nH]c2ccccc2n1C1CCN(Cc2ccc(-c3[nH]c4cc5ncnc5cc4nc3-c3ccccc3)cc2)CC1
inactive: max response [1] 0.8% | outcome [2] | max response [3] -3.31% | outcome [13] | Potency [6] | Potency [7] | Potency [8] | Potency [9] | Potency [11] | Potency [12]

CC1=NN=C(c2ccc(N)cc2)c2cc3c(cc2C1)OCO3
inactive: max response [1] -15.7% | outcome [2] | outcome [3] | outcome [13] | Potency [6] | Potency [7] | Potency [8] | Potency [9] | outcome [10] | Potency [11] | Potency [12]

CC(C)(C)C(O)C(Oc1ccc(Cl)cc1)n1cncn1 (stereo not drawn)
inactive: max response [1] 0.929% | max response [2] -16.3% | max response [3] 3.17% | outcome [13] inactive [at 92 µM] | Potency [6] | Potency [7] | Potency [14] | Potency [15] | Potency [16] | Potency [17] | Potency [18] | Potency [19] | Potency [20]

CN1CCN(c2ccc([N+](=O)[O-])c3no[n+]([O-])c23)CC1
inactive: max response [1] 4.94% and 1.91% | outcome [2] | max response [3] 0.637% | outcome [3] | Potency [6] | Potency [7] | Potency [8] | outcome [10] | Potency [11] | Potency [14] | Potency [15] | Potency [16] | Potency [17] | Potency [18] | Potency [19] | Potency [20]

— PubChem BioAssay (NCATS)
